# According to PubChem BioAssay AID651871 (Sanford-Burnham Center for Chemical Genomics, 2012):
# Tested on: HL-1
# Experiment: cardiomyocyte survival under oxidative or metabolic stress – cell-based, panel, H9c2 and HL-1, ATP luminescence, set 2, SAR follow-up (AID 651871);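 further: cells exposed to stressor for 2 h before ATP readout; reference of the scale not given here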
# Conditions: H9c2/HL-1 cardiomyocytes, 2-deoxyglucose stress, with 2-deoxyglucose, run 11, at 19.8 µM (top of the series)
structure (smiles),measurement,value
COc1ccc2c(c1OC)C(=O)N1c3ccccc3C(=O)N(Cc3cccc(Cl)c3Cl)C21 (stereo unspecified),activity (protection/inhibition),40%
